Values without a mark were called inactive. No rule for the calls is given here.

The target in the experiment is Pantothenate synthetase (Mycobacterium tuberculosis (strain ATCC 25618 / H37Rv)) (UniProt P9WIL5). The experiment is described as follows: Coupled enzyme confirmation of inhibitors against recombinant Mtb PanC (AID 375).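 Also: 0% = full reaction with vehicle and 100% = no enzyme background.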 Particulars: coupled enzyme assay; at 10 µM, hits give high values.
Sequence of Pantothenate synthetase (Mycobacterium tuberculosis (strain ATCC 25618 / H37Rv)) (P9WIL5 whole entry, looked up): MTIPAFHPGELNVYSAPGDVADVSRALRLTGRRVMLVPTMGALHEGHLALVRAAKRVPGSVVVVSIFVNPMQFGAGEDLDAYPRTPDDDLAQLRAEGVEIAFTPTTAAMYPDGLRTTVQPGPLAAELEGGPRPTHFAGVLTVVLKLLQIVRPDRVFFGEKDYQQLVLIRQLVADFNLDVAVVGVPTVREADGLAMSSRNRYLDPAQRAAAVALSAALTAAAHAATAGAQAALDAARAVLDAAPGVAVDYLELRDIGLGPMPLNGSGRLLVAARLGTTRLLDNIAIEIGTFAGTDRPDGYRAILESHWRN

For the molecule `O=C(CN1C(=O)COc2ccccc21)N(Cc1cccnc1)Cc1ccccc1F`, the inhibition is 0%. In the case of `Cc1cc(C(N)=O)c2cc(Br)ccc2n1`, the inhibition is 10%.

Regarding `N#C/C(C(=O)NCc1ccco1)=C1/SC(Cc2ccc(F)cc2)C(=O)N1c1ccccc1` (centres undefined), the inhibition was 0%.

For the molecule `CCOC(=O)C1CCCN(C(=O)c2sc3nc(-c4ccccc4)cn3c2C)C1` (centres undefined), the inhibition was 0%. In the case of `CC(C(=O)c1ccccc1)n1cnc2ccccc2c1=O` (centres undefined), the inhibition was 9%. Then `O=C(CC1CCCCC1)NCc1ccccn1`, with 0%. In the case of `O=C(Cn1c(SCC(=O)N2CCCc3ccccc32)nc2ccccc21)N1CCCC1` it was 0%; in that of `O=C(CSc1nnc(Cn2nnc(-c3ccccc3)n2)n1-c1ccccc1)Nc1ccc(F)cc1`, 1%.

Consider `CC(=O)c1ccccc1OCCn1nnc(-c2ccc(C)cc2)n1`, for which the inhibition was 0%. With `CC(C)(Oc1ccc(CCNC(=O)c2ccc(Cl)cc2)cc1)C(=O)O`, the inhibition is 0%.

In the case of `CCn1c(SCC(=O)c2ccc(OC)cc2)nnc1C(C)NC(=O)c1ccc(OC)cc1` (centres undefined), the inhibition was 3%. As to `COc1ccccc1CNS(=O)(=O)c1cccc(S(=O)(=O)N2CCOCC2)c1`, the inhibition is 0%. Consider `O=C1C2ON(c3ccc(Cl)cc3)C(c3ccco3)C2C(=O)N1c1ccccc1` (centres undefined), for which the inhibition was 0%. For the molecule `CCC(C)(C)n1nnnc1C(c1cc2cc(OC)ccc2[nH]c1=O)N1CCc2ccccc21` (centres undefined), the inhibition was 0%.

For `Cc1cc(NS(=O)(=O)c2ccc(NC(=O)C(C)N3C(=O)c4ccccc4C3=O)cc2)nc(C)n1` (centres undefined), the inhibition is 1%. As for `CCC(C)NC(=O)C1(C)CCC(=O)N1CCc1ccc(OC)c(OC)c1` (centres undefined), the inhibition was 0%.

On to `Cc1ccc(-c2nc3cnccn3c2Nc2ccc3c(c2)OCO3)o1`, for which the inhibition is 2%.

With `CN(C)c1ccc(C=Nc2ccc(N(C)C)cc2)cc1`, the inhibition is 0%. `CC(=O)Nc1ccc(S(=O)(=O)NCC2CCC(C(=O)NCCCN3CCCC3=O)CC2)cc1` (centres undefined): the inhibition is 0%. On to `Cc1cc(C)c2oc(=O)cc(CN3CCOCC3)c2c1`, for which the inhibition is 0%. On to `Oc1c(Cl)cc(Cl)c2c1NCCC2`, for which the inhibition is 1%.

In the case of `Cc1nn(C)c(C)c1CNC(=O)c1cc2n(n1)C(C(F)(F)F)CC(c1cccs1)N2` (centres undefined), the inhibition was 7%. For the molecule `Cc1ccc2c(c1)C1CCCC3C1N2CC(=O)N3Cc1ccccc1` (centres undefined), the inhibition is 0%. As for `CCOc1nc(-c2ccncc2)nc2ccccc12`, the inhibition is 0%. On to `CCCc1nn(CCc2ccccn2)c(N)c1CC`, for which the inhibition was 6%. As for `CC(C)CC(=O)CN1C(=O)C2(OCCO2)c2ccccc21`, the inhibition is 0%. Take `Cc1ncoc1C(=O)Nc1cccc(Cl)c1C`: the inhibition was 1%. Consider `COC(=O)c1cc2oc(C)cc2n1CC(=O)N(C)c1ccccc1`, for which the inhibition is 0%. On to `O=S1(=O)CCC(N=Cc2cc(Br)ccc2O)C1` (centres undefined), for which the inhibition is 0%.

As to `COc1ccccc1-n1c(-c2cccnc2)n[nH]c1=S`, the inhibition is 0%.

Regarding `CCOC(=O)c1cccc(NC2c3ccccc3C(=O)N2Cc2ccco2)c1` (centres undefined), the inhibition is 7%.

Take `CC(=O)CCc1c(C)[nH]c2ccccc2c1=O`: the inhibition was 1%. `CCCCc1ccc(NC(=O)c2c(C)noc2C)cc1`: the inhibition was 8%. As to `CC(=O)c1coc2ccc(OCC(=O)O)cc12`, the inhibition was 0%. Then `C=CCn1c(Cc2csc(N)n2)nnc1SCC(=O)OCC`, with 1%; and `CCC(=O)N1CCN=C1SCc1ccc(Cl)cc1`, with 0%; and `COc1cccc(C2=NOC(C(=O)Nc3cc(C)nn3-c3ccccc3)C2)c1OC` (centres undefined), with 0%.

As for `CC(CCc1ccccc1)NC(=O)CSc1nc(N)cc(N)n1` (centres undefined), the inhibition was 0%. Then `Cc1cc(C)c(C(=O)Nc2ccc(S(=O)(=O)Nc3onc(C)c3C)cc2)c(C)c1`, with 8%; and `COc1ccc(N2CCN(CCNS(=O)(=O)c3cccc4nsnc34)CC2)cc1`, with 2%; and `[N-]=[N+]=CC(=O)CC(c1ccccc1)N1C(=O)c2ccccc2C1=O` (centres undefined), with 0%. With `Cc1cc(O)c(-c2cc(C(=O)Nc3ccc(S(=O)(=O)N4CCOCC4)cc3)[nH]n2)cc1C`, the inhibition is 0%.

Turning to `CNC(=O)CSc1nnc(-c2cccc(S(=O)(=O)N3CCOCC3)c2)n1-c1ccc(F)cc1`, the inhibition was 0%.

Turning to `COC(=O)c1ccc(C2C(C#N)=C(N)Oc3cc(C)n(C)c(=O)c32)cc1` (centres undefined), the inhibition is 0%. On to `O=C(NC1(C(F)(F)F)C(=O)Nc2c1c(=O)[nH]c(=O)n2Cc1ccco1)C1CCCCC1` (centres undefined), for which the inhibition is 0%. Regarding `Cc1nn(C(=O)c2cc3sccc3[nH]2)c(C)c1C`, the inhibition is 0%. Turning to `CCOC(=O)C(NCc1ccccc1OC)(NC(C)=O)C(F)(F)F` (centres undefined), the inhibition was 0%. As for `Cc1ccc2nc3c(cc2c1)CN(Cc1ccco1)C(=NCC1CCCO1)S3` (centres undefined), the inhibition is 0%. With `Cn1c(=O)c2c([nH]c(=O)n2C)n(C)c1=O`, the inhibition was 0%. In the case of `CCCc1c(OCCCCc2nn[nH]n2)ccc(C(C)=O)c1O` it was 0%. `O=S(=O)(c1ccccc1)c1nc(-c2ccco2)oc1NCCCN1CCOCC1`: the inhibition was 0%. For the molecule `CC(C)(O)C#Cc1ccc(C(=O)N2CCN(C(=O)c3ccco3)CC2)cc1`, the inhibition was 0%.

As for `COc1ccc(N2C(=O)CC(NC3CC3)C2=O)cc1` (centres undefined), the inhibition is 0%. With `CC(C)C1C2=C(CC(C)(C)CC2=O)ON1c1ccccc1` (centres undefined), the inhibition was 1%. As for `C=C(c1cccc2ccccc12)P(=O)(O)O`, the inhibition is 2%. With `FC(F)(F)COc1nc(N2CCCCC2)nc(N2CCNCC2)n1`, the inhibition was 4%. Then `CCCOc1ccccc1NC(=O)c1ccc(N)cc1`, with 3%; and `CCOC(=O)c1sc2nc(C)cc(C)c2c1N`, with 0%. As for `CCOc1ccc(C(=O)N2CCN(c3ccccc3)CC2)cc1OCC`, the inhibition was 1%.

As to `O=C(NCc1nc2ccccc2[nH]1)c1ccco1`, the inhibition was 0%.

Consider `CCCn1nnnc1SCC(=O)c1ccc2c(c1)OCCO2`, for which the inhibition was 11%. As to `O=C(COC(=O)CSc1nnc(-c2ccc(Cl)cc2)o1)NCc1ccc2c(c1)OCO2`, the inhibition is 12%. Consider `Cc1cc(NC(=O)CS(=O)(=O)c2cn(Cc3ccccc3Cl)c3ccccc23)no1`, for which the inhibition is 9%. For the molecule `c1ccc(-c2nnc(SCc3nc4ccccc4[nH]3)o2)cc1`, the inhibition was 0%. On to `CC(C)(C)SCCNC(=O)COc1ccc(Cl)cc1`, for which the inhibition is 0%. On to `Cc1cc(C)n(C(=O)CCCCCC(=O)n2nc(C)cc2C)n1`, for which the inhibition was 6%.

As to `CC(C)(C)OC(=O)NCCc1nnc(SCC(=O)c2ccc(Cl)cc2)o1`, the inhibition is 0%.

Turning to `COc1ccc(CNC(=O)CCc2nc(-c3ccccc3F)no2)c(OC)c1`, the inhibition is 0%. In the case of `COc1cc(CNc2ccc(N3CCOCC3)c(C(=O)O)c2)ccc1OCC(N)=O` it was 1%.

With `N#CC1=C(SCC(=O)c2cc3ccccc3oc2=O)NC(=O)C(C#N)C12CCCC2` (centres undefined), the inhibition is 0%. In the case of `N#CC1=C(SCC(=O)NC2CCCCC2)NC(=O)CC1c1ccco1` (centres undefined) it was 8%. Turning to `CCc1nnc(NC(=O)c2cc3ccccc3oc2=O)s1`, the inhibition is 2%. With `COc1cccc(CN=CC2=C(O)CC(C)(C)CC2=O)c1OC`, the inhibition was 0%. Turning to `CCOc1ccc2nc(SCC(=O)N3CCCCCC3)c(C#N)cc2c1`, the inhibition was 0%. Turning to `Nc1nc(N2CCCCC2)nc(N(c2ccccc2)c2ccccc2)n1`, the inhibition was 3%.

Consider `C=C(Cl)COc1ccc2c(C)cc(=O)oc2c1`, for which the inhibition was 2%.

Turning to `CCCCOC(=O)Nc1nccs1`, the inhibition was 9%. Regarding `CCOc1cc(NC(=O)c2ccccn2)c(OCC)cc1NC(=O)CC(C)C`, the inhibition is 11%. As for `COc1cccc(C2CC(c3ccc(C)cc3)n3nc(N)nc3N2)c1` (centres undefined), the inhibition was 15%. For `Cc1cc(NC(=O)CS(=O)(=O)c2cn(Cc3cccc(F)c3)c3ccccc23)no1`, the inhibition is 4%.

In the case of `COc1ccccc1-c1nnc(SCc2ccccn2)n1C`, the inhibition is 0%. On to `Cc1c(O)c(CN2CCCCC2)cc2c3c(c(=O)oc12)CCC3`, for which the inhibition was 2%.

Consider `N#Cc1cc2ccccc2nc1SCC(=O)Nc1ccccc1N1CCOCC1`, for which the inhibition is 0%.

As to `Cc1cccc(OCC(=O)N2CCC(N3CCCCCC3)CC2)c1`, the inhibition was 0%. As for `Cc1cc(NS(=O)(=O)c2ccccc2)n(-c2ccccc2)n1`, the inhibition is 0%. Consider `Cc1cc(/C=c2/sc3nc4ccccc4n3c2=O)c(C)n1-c1ccccn1`, for which the inhibition is 1%.

Consider `CCC(=O)N(Cc1cc2c(C)ccc(C)c2[nH]c1=O)C1CCCCC1`, for which the inhibition is 0%. For the molecule `CCN(c1cccc(C)c1)S(=O)(=O)c1ccc2[nH]c(=O)c(=O)[nH]c2c1`, the inhibition was 7%. Take `CCOc1ccc(N(C(C)C(=O)NC2CCCCCC2)S(C)(=O)=O)cc1` (centres undefined): the inhibition is 1%.

In the case of `O=C(CSc1nc2ccccc2s1)N1CCOCC1`, the inhibition is 0%. In the case of `O=C(O)c1ccccc1Nc1cccc(C(F)(F)F)c1` it was 2%; in that of `COC(=O)c1ccccc1NC(=O)CN1CCC(n2nnc3cc(F)ccc32)CC1`, 0%. Take `O=C(CNC(=O)c1cccs1)NCCN1CCN(c2ccccc2F)CC1`: the inhibition was 0%. Turning to `O=C(Nc1sc2c(c1C(=O)NCc1ccco1)CCCC2)c1ccc2c(c1)OCO2`, the inhibition was 1%. As for `COC(=O)c1ccc(CSc2nnnn2Cc2ccccc2)cc1`, the inhibition was 0%. With `CCOC(=O)C1CCCN(C(=O)Cc2ccc(OC)c(OC)c2)C1` (centres undefined), the inhibition is 0%.

Consider `CCn1c(C(=O)N2CCCC(C(=O)O)C2)cc2sccc21` (centres undefined), for which the inhibition is 11%. `Cc1oc2c(c1C(=O)NCc1ccccc1)CCCC2`: the inhibition is 0%. Then `COc1cccc(NC(=O)CSc2nnc(Cc3cccn3C)n2-c2ccc(F)cc2)c1`, with 4%; and `Oc1ccc(-c2n[nH]c(=S)n2Cc2ccccc2)cc1`, with 0%; and `CCNC(=O)COc1ccc(Br)cc1Cl`, with 4%. In the case of `C=CCSC1=C(C#N)C(c2ccccc2)CC(=O)N1` (centres undefined), the inhibition was 0%. For `CSc1ccccc1C(=O)NC1CC2CCC1C2` (centres undefined), the inhibition was 0%. Turning to `CC(=O)Nc1ccc(NC(=O)c2cc(C)nn2-c2ccccc2)cc1`, the inhibition is 2%.

(Values after PubChem BioAssay.)
